Here are results for 7 compounds from PubChem BioAssay (NCATS).

Molecules are shown by their SMILES. Inconclusive results are not listed. Where a call stands in place of a potency, no number is given. The source made the active and inactive calls. Calls come from the whole dose curve; as a rule, active = well fitted inhibition curve with a large enough effect; inconclusive = small, poorly fitted or top-dose-only effect; inactive = no such curve, though single readings can be large or run the other way.
Potency is the fitted concentration of half-maximal effect.

The nature of the assay: Primary qHTS for inhibitors of nuclear receptor binding SET domain protein 2 (NSD2) in an RCH-ACV wild type WT cells (2C) (AID 1645877). Note: nearly all actives have a fitted effect of over 70% in size. Conditions: RCH-ACV (leukaemia line) NSD2 WT (2C) viability, CellTiter-Glo, 72 h; series mostly up to 44.9 µM. On the technique in general: In qHTS, concentration-response curves come from the screen itself.
On to `Oc1c(Cl)cc(Cl)c2cccnc12`, for which the Potency was 3.32 µM (active). Consider `CO[C@@H]1[C@@H](OC(N)=O)[C@@H](O)[C@H](Oc2ccc3c(O)c(NC(=O)c4ccc(O)c(CC=C(C)C)c4)c(=O)oc3c2C)OC1(C)C`, for which the Potency result is “inactive”.

For `COc1cccc(N(C)C(=S)Oc2ccc3c(c2)CCCC3)n1`, the Potency entry is “inactive”. As for `CNC1CCCN(c2c(F)cc3c(=O)c(C(=O)O)cn(C4CC4)c3c2OC)C1` (configuration not stated), the Potency entry is “inactive”. In the case of `CCN[C@H]1C[C@H](C)S(=O)(=O)c2sc(S(N)(=O)=O)cc21`, the Potency entry is “inactive”.

On to `COc1ccccc1OCC(O)COC(N)=O` (configuration not stated), for which the Potency entry was “inactive”. `O=NN(CCCl)C(=O)NC1CCCCC1`: the Potency entry is “inactive”.
